The text below walks through data of paper PMC7862700, “An all-to-all approach to the identification of sequence-specific readers for epigenetic DNA modifications on cytosine”.

Common to all, as to test: DAPPL (digital affinity profiling via proximity ligation, sequencing); 10 mM Tris-HCl pH 7.5, 50 mM NaCl, 1 mM DTT, 4% glycerol, room temperature, 30 min; GST-TFs on glutathione beads, 16-mer random dsDNA library, 0.1% formaldehyde crosslink after washing; high values mean tight binding
In assay [1] the target is T1, FLI1 (Homo sapiens, UniProt Q01543 1-452).
T1 sequence: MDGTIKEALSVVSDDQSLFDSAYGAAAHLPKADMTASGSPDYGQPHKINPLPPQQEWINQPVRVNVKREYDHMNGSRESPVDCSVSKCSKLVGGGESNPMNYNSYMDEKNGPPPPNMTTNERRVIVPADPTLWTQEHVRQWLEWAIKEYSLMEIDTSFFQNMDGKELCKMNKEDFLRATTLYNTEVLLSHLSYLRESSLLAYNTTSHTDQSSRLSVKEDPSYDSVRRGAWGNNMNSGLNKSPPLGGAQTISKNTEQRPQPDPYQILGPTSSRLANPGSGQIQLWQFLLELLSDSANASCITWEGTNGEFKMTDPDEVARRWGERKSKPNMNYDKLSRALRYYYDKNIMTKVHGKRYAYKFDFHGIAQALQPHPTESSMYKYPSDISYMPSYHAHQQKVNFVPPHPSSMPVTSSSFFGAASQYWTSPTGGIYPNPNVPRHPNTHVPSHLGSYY
Conditions: protein: recombinant; tags: N-terminal GST; dsDNA, one strand shown. The procedure, abridged: (§1)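 Binding signal is each hexamer's read frequency for a factor divided by its frequency in the tag-only sample. The factors were GST-fused human transcription factors from yeast, captured on glutathione beads, DNA-barcoded and pooled with that sample. Pools were incubated with 200 nmole of a random double-stranded 16-mer DNA library in Tris/NaCl/DTT/glycerol buffer at room temperature for 30 min, then washed, crosslinked with 0.1% formaldehyde, proximity-ligated with BsaI/T4 ligase (1 h, 37 °C), PCR-amplified and sequenced on an Illumina NextSeq500.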

For assay [2], the target named is SPI1 (Homo sapiens, UniProt P17947 1-270). Conditions: protein: recombinant; tags: N-terminal GST; dsDNA, one strand shown. The procedure, abridged: as §1
For assay [3], the target named is HSF1 (Homo sapiens, UniProt Q00613 1-529). Conditions: protein: recombinant; tags: N-terminal GST; chain copies: 3; dsDNA, one strand shown. The gist of the method: as §1
HSF1, sequence (Q00613 whole entry): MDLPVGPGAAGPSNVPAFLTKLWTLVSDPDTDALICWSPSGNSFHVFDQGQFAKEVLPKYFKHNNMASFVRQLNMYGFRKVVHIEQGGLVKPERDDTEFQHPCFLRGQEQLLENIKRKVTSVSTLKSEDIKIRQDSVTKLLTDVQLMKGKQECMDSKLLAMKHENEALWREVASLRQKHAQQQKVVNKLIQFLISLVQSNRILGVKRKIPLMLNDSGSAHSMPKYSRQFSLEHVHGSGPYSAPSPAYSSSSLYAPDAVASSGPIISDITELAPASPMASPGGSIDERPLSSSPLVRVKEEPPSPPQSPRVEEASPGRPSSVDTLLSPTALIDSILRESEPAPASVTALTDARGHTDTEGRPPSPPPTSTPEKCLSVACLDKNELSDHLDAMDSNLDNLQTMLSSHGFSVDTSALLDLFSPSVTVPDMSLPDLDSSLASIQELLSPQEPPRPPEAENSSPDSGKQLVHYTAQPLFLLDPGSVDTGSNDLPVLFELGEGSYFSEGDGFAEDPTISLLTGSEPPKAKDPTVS
Assay [4] deals with T2, ETV2 (Homo sapiens, UniProt O00321 1-342).
T2 sequence: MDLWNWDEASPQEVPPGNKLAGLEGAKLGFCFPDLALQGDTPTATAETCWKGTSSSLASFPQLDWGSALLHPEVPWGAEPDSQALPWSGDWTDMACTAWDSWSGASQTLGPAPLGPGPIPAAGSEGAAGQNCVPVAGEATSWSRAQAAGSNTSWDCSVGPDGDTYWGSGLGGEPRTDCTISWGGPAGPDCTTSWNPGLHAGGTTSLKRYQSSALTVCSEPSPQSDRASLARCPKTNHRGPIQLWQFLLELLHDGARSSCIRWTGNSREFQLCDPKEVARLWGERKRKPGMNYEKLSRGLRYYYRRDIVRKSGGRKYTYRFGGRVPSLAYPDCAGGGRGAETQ
Conditions: protein: recombinant; tags: N-terminal GST; dsDNA, one strand shown. The procedure, abridged:
as §1

Assay [5] addresses CRX (Homo sapiens, UniProt O43186 1-299). Conditions: protein: recombinant; tags: N-terminal GST; dsDNA, one strand shown. The procedure, abridged:
as §1

Assay [6] has as its target T3, FEV (Homo sapiens, UniProt Q99581 1-238).
T3 sequence: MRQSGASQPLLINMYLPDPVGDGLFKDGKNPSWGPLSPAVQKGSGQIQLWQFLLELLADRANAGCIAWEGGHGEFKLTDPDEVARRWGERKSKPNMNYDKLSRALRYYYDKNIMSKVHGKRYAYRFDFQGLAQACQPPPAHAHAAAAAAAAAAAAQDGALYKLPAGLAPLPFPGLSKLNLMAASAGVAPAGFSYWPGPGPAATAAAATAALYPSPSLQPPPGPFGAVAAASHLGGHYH
Conditions: protein: recombinant; tags: N-terminal GST; dsDNA, one strand shown. The gist of the method: as §1

Assay [7] deals with T4, ELF5 (Homo sapiens, UniProt Q9UKW6-2 1-255).
T4 sequence: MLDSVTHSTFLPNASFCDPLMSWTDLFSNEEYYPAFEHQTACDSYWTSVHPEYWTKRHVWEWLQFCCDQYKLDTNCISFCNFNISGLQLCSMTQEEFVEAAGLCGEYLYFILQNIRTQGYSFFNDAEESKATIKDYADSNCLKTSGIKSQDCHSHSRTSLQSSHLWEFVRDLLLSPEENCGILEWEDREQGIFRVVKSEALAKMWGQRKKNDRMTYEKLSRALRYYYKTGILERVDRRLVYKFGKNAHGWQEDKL
Conditions: protein: recombinant; tags: N-terminal GST; dsDNA, one strand shown. The procedure, abridged:
as §1

CRX, sequence (O43186 whole entry): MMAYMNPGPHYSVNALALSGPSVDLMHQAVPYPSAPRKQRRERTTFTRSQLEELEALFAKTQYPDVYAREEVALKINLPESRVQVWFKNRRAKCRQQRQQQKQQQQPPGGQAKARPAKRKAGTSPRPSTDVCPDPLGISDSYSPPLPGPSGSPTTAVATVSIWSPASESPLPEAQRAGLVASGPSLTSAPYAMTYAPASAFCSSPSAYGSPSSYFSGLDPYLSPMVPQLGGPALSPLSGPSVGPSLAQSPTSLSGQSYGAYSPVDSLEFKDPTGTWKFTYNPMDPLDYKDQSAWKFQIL

As for AGCTAG, the binding signal was 1.05 fold enrichment (6-mer frequency, TF over GST control) in assay [1]; 1.08 fold enrichment (6-mer frequency, TF over GST control) in assay [2]; 1.21 fold enrichment (6-mer frequency, TF over GST control) in assay [3]; 1.12 fold enrichment (6-mer frequency, TF over GST control) in assay [4]; 1 fold enrichment (6-mer frequency, TF over GST control) in assay [5].
For the sequence GCCCGA, the binding signal in assay [1] is 1.12 fold enrichment (6-mer frequency, TF over GST control); in assay [2], 1.01 fold enrichment (6-mer frequency, TF over GST control); in assay [6] it was 1.07 fold enrichment (6-mer frequency, TF over GST control); in assay [3], 1.1 fold enrichment (6-mer frequency, TF over GST control).
As for GATCTA, the binding signal in assay [1] was 1.12 fold enrichment (6-mer frequency, TF over GST control); in assay [2], 1 fold enrichment (6-mer frequency, TF over GST control); in assay [3], 1.41 fold enrichment (6-mer frequency, TF over GST control); in assay [4] it was 1.11 fold enrichment (6-mer frequency, TF over GST control); in assay [5], 1.41 fold enrichment (6-mer frequency, TF over GST control); in assay [7], 1.05 fold enrichment (6-mer frequency, TF over GST control).
Take TAAAGG: the binding signal in assay [1] is 1.04 fold enrichment (6-mer frequency, TF over GST control); in assay [2], 1.03 fold enrichment (6-mer frequency, TF over GST control); in assay [6], 1.02 fold enrichment (6-mer frequency, TF over GST control); in assay [3], 1.15 fold enrichment (6-mer frequency, TF over GST control); in assay [5] it was 1.56 fold enrichment (6-mer frequency, TF over GST control); in assay [7], 1.1 fold enrichment (6-mer frequency, TF over GST control).
As to GCTAAG, the binding signal in assay [1] is 1.13 fold enrichment (6-mer frequency, TF over GST control); in assay [3] it was 1.13 fold enrichment (6-mer frequency, TF over GST control); in assay [4], 1.07 fold enrichment (6-mer frequency, TF over GST control); in assay [5], 1.75 fold enrichment (6-mer frequency, TF over GST control); in assay [7], 1.01 fold enrichment (6-mer frequency, TF over GST control).
For TGATAG, the binding signal in assay [1] was 1.14 fold enrichment (6-mer frequency, TF over GST control); in assay [2] it was 1.01 fold enrichment (6-mer frequency, TF over GST control); in assay [3] it was 1.02 fold enrichment (6-mer frequency, TF over GST control); in assay [4], 1.09 fold enrichment (6-mer frequency, TF over GST control); in assay [5] it was 1.01 fold enrichment (6-mer frequency, TF over GST control).
In the case of GCTGGT, the binding signal is 1.29 fold enrichment (6-mer frequency, TF over GST control) in assay [1]; 1.19 fold enrichment (6-mer frequency, TF over GST control) in assay [2]; 1.1 fold enrichment (6-mer frequency, TF over GST control) in assay [6]; 1.06 fold enrichment (6-mer frequency, TF over GST control) in assay [3]; 1.1 fold enrichment (6-mer frequency, TF over GST control) in assay [4]; 1.05 fold enrichment (6-mer frequency, TF over GST control) in assay [5]. The binding signal in assay [7] is 1.09 fold enrichment (6-mer frequency, TF over GST control).
On to GATTTA, for which the binding signal is 1.02 fold enrichment (6-mer frequency, TF over GST control) in assay [1]; 1.54 fold enrichment (6-mer frequency, TF over GST control) in assay [3]; 1.05 fold enrichment (6-mer frequency, TF over GST control) in assay [4]; 2.33 fold enrichment (6-mer frequency, TF over GST control) in assay [5].
Turning to TTAAGA, the binding signal was 1.05 fold enrichment (6-mer frequency, TF over GST control) in assay [1]; 1.03 fold enrichment (6-mer frequency, TF over GST control) in assay [2]; 1.01 fold enrichment (6-mer frequency, TF over GST control) in assay [6]; 1.95 fold enrichment (6-mer frequency, TF over GST control) in assay [3]; 1.15 fold enrichment (6-mer frequency, TF over GST control) in assay [4]; 2.97 fold enrichment (6-mer frequency, TF over GST control) in assay [5].
In the case of TCGAGC, the binding signal is 1.02 fold enrichment (6-mer frequency, TF over GST control) in assay [1]; 1.46 fold enrichment (6-mer frequency, TF over GST control) in assay [3]; 1.04 fold enrichment (6-mer frequency, TF over GST control) in assay [4]; 1.01 fold enrichment (6-mer frequency, TF over GST control) in assay [5].
Take TGGATA: the binding signal is 1.08 fold enrichment (6-mer frequency, TF over GST control) in assay [1]; 1.03 fold enrichment (6-mer frequency, TF over GST control) in assay [6]; 1.2 fold enrichment (6-mer frequency, TF over GST control) in assay [3]; 1.02 fold enrichment (6-mer frequency, TF over GST control) in assay [4]; 1.34 fold enrichment (6-mer frequency, TF over GST control) in assay [5]; 1.04 fold enrichment (6-mer frequency, TF over GST control) in assay [7].
On to CTTAAG, for which the binding signal in assay [1] was 1.06 fold enrichment (6-mer frequency, TF over GST control); in assay [2], 1 fold enrichment (6-mer frequency, TF over GST control); in assay [6], 1.05 fold enrichment (6-mer frequency, TF over GST control); in assay [3], 1.7 fold enrichment (6-mer frequency, TF over GST control); in assay [4] it was 1.13 fold enrichment (6-mer frequency, TF over GST control); in assay [5], 2.69 fold enrichment (6-mer frequency, TF over GST control). Moreover, the binding signal in assay [7] was 1.09 fold enrichment (6-mer frequency, TF over GST control).
As for CTAGAA, the binding signal is 1.06 fold enrichment (6-mer frequency, TF over GST control) in assay [1]; 6.29 fold enrichment (6-mer frequency, TF over GST control) in assay [3]; 1.03 fold enrichment (6-mer frequency, TF over GST control) in assay [4]; 2.13 fold enrichment (6-mer frequency, TF over GST control) in assay [5].
Consider CCCCAG, for which the binding signal is 1.07 fold enrichment (6-mer frequency, TF over GST control) in assay [1]; 1.04 fold enrichment (6-mer frequency, TF over GST control) in assay [2]; 1.03 fold enrichment (6-mer frequency, TF over GST control) in assay [3]; 1.04 fold enrichment (6-mer frequency, TF over GST control) in assay [4].
Turning to CTAGCC, the binding signal in assay [1] was 1.07 fold enrichment (6-mer frequency, TF over GST control); in assay [2], 1.1 fold enrichment (6-mer frequency, TF over GST control); in assay [3], 1.05 fold enrichment (6-mer frequency, TF over GST control); in assay [4], 1.06 fold enrichment (6-mer frequency, TF over GST control).
For TGAAGA, the binding signal was 1 fold enrichment (6-mer frequency, TF over GST control) in assay [1]; 1.09 fold enrichment (6-mer frequency, TF over GST control) in assay [3]; 1 fold enrichment (6-mer frequency, TF over GST control) in assay [5].
Consider TAAGCA, for which the binding signal in assay [1] was 1.08 fold enrichment (6-mer frequency, TF over GST control); in assay [6] it was 1.04 fold enrichment (6-mer frequency, TF over GST control); in assay [3], 1.29 fold enrichment (6-mer frequency, TF over GST control); in assay [5], 1.7 fold enrichment (6-mer frequency, TF over GST control); in assay [7], 1.02 fold enrichment (6-mer frequency, TF over GST control).
On to GATCAA, for which the binding signal in assay [1] is 1.01 fold enrichment (6-mer frequency, TF over GST control); in assay [3], 1.25 fold enrichment (6-mer frequency, TF over GST control); in assay [4] it was 1.19 fold enrichment (6-mer frequency, TF over GST control); in assay [5], 1.52 fold enrichment (6-mer frequency, TF over GST control).
Regarding TAGATA, the binding signal was 1.07 fold enrichment (6-mer frequency, TF over GST control) in assay [1]; 1.46 fold enrichment (6-mer frequency, TF over GST control) in assay [3]; 1.12 fold enrichment (6-mer frequency, TF over GST control) in assay [4]; 1.48 fold enrichment (6-mer frequency, TF over GST control) in assay [5].
